The list is a sample of the results.
aSyn UTR act: Activators via SNCA 5'UTR binding, MLPCN; alpha-synuclein 5'UTR reporter, activators screen; activity score, % (tested at 7.5 µM), hits read low; 300,000 tested, 7.1% active; in the data active means activity score below about -60%
Hits are given with their value; i = inactive.

SMILES	aSyn UTR act
CC(=O)c1ccc(NC(=O)Oc2ccccc2)cc1	-63
CC(=O)c1c(C)oc2ccc(OCc3ccccc3)cc12	-70.5
C/C(=N\Nc1nc2ccccc2[nH]1)c1ccc(Cl)s1	-104
Cc1cnc(NCCc2ccccc2)s1	-63
O=C(Nc1ccc(Cl)cc1)c1csc(Cc2ccccc2)n1	-71.8
CCN(CC)c1nc(Nc2ccc(Cl)cc2)nc(OCC#N)n1	i
COc1cccc(N2CCN(C(=O)c3ccc4nc(N5CCC(C)CC5)sc4c3)CC2)c1	-156.8
COc1ccc(CC(=O)NCc2ccc(-n3cccc3)cc2)cc1OC	i
Cc1ccc(NC(=O)c2ccco2)cc1C	-103
CCc1ccc(N2NC(=O)/C(=C/C=C/c3ccco3)C2=O)cc1	-78
O=C(Nc1ccccn1)c1ccc(-c2ccccc2)cc1	i
O=C1c2ccccc2NC(c2cccc([N+](=O)[O-])c2)N1CCc1ccccc1 (stereo not drawn)	-136
Cc1cc(-c2ccco2)c(C#N)c2nc3ccccc3n12	-100
Cc1ccc(S(=O)(=O)c2cc3ccccc3oc2=O)cc1	-111
Clc1ccccc1-c1csc(Nc2cccnc2)n1	-71
O=C(CCS(=O)(=O)c1ccccc1)N1CCN(c2ccccc2)CC1	-77.7
Cc1cc(NC(c2ccc(Cl)cc2)c2ccc3cccnc3c2O)no1 (stereo not drawn)	i
COc1ccccc1CNC(=O)CCCc1ccccc1	-68.5
C=CCn1c(C)cc(C2=NNC(=NC(C)(C)C)SC2)c1C	i
O=C(Nc1ccc(N2CCN(C(=O)c3ccc(Cl)cc3)CC2)cc1)c1ccc([N+](=O)[O-])o1	i
O=C(/C=C/Nc1cccc([N+](=O)[O-])c1)c1ccco1	-282.7
COc1cccc(N/C=C/C(=O)c2ccc(Br)cc2)c1	-117
Cc1ccnc(NC(=O)c2cccc(S(=O)(=O)N3CCCc4ccccc43)c2)c1	-128
CS(=O)(=O)N1CCc2cc(C(=O)Nc3ccc(Cl)cc3)ccc21	-137.9
Cc1ncoc1C(=O)Nc1ccc2c(c1)OCCO2	-63.4
SMILES	aSyn UTR act
Cc1ccccc1SCCNC(=O)c1ccccc1Br	-107
CC(=O)c1ccc(Nc2nc(=O)c3cccnc3s2)cc1	-124
Cc1ccc(C(=O)Nc2nnc(SCC(=O)N3CCCc4ccccc43)s2)cc1	i
O=C(Cn1cnc2ccccc2c1=O)Nc1ccc2c(c1)OCO2	-120.1
CC(C)CCNC(=O)C(=O)NC1CCCC1	-134
CCN1CCN(c2ccc(NC(=O)c3ccc4c(c3)[nH]c(=O)n4Cc3ccc(F)cc3)cc2)CC1	-67.6
O=C1CCCCCN1Cc1nnc(SCc2nc3ccccc3s2)n1-c1ccccn1	-108.7
COC(=O)c1ccc(NC(=O)Nc2ccc3c(c2)OCO3)cc1	-66
O=C(Nc1ccc2c(c1)oc1ccccc12)c1ccncc1	-207
Cc1ccc(C(=O)/C=C/Nc2ccccc2C(N)=O)o1	-200
COc1cc(C(=O)Nc2ccc(C(C)=O)cc2)c(Br)c(OC)c1OC	-83.3
O=C(Nc1ccc(-c2nc3cccnc3s2)cc1)C1CCCO1 (stereo not drawn)	i
CN(C)c1ccc(C(=S)NC2CCCCC2)cc1	-111
O=C1OC(c2ccccc2)=N/C1=C\N1CCCCC1	-152
COc1ccc(/C=N/Nc2ncccc2[N+](=O)[O-])c(OC)c1	-122
Cc1cc(NC(=O)c2ccc3c(c2)OCCO3)ccc1NC(=O)c1ccco1	-66
COc1cccc(C(=O)Nc2nc3ccccc3s2)c1	-108
CCOc1ccc(C(=O)NCCc2ccccc2)cc1	i
COc1ccc(-c2c3c(nc4sc(C(=O)Nc5ccccc5)c(N)c24)CCC3)cc1	-128
O=C(NCCS(=O)(=O)NCCc1ccccc1)c1ccc2c(c1)OCO2	-120
COCCNC(=O)c1ccc2c3n(nc2c1)-c1ccc(Cl)cc1CO3	-164.0
Cc1ccc(-c2nc3ccccc3s2)cc1NC(=S)NC(=O)c1cccc2ccccc12	-97
COc1cccc(NC(=O)Nc2ccc3c(c2)OCO3)c1	-111
Cc1ccc(O)c(NC(=O)c2cc(-c3ccccc3)on2)c1	-254
CCOC(=O)c1ccc(Nc2nc(=O)c3cccnc3s2)cc1	-133
SMILES	aSyn UTR act
Cn1nnnc1Sc1ncnc2scc(-c3ccc(F)cc3)c12	-89
CNC(=O)c1ccsc1NC(=O)c1sc2ccccc2c1Cl	-168
O=C(NCC1CC1)c1ccc2c3n(nc2c1)-c1ccc(Cl)cc1CO3	-166.0
COc1ccc2[nH]c3c(=O)n(CCc4ccccc4)cnc3c2c1	-76
CC(C)(C)Nc1nc(N2CCCC2)nc(N2CCCC2)n1	i
Cc1cccc2nc(CSc3ccc(Cl)cc3)cn12	-118.0
Cc1ccc2[nH]c(-c3cccc(N)c3)cc2c1	-209.2
O=C(Nc1ccc(Cl)cc1)c1ccc(OC2CSC2)cc1	-90
O=C(c1ccc2c3n(nc2c1)-c1ccc(Cl)cc1CO3)N1CCOCC1	-109
CSc1ccc(CNC(=O)Cc2ccc(NC(=O)C3=C(C)OCCS3)cc2)cc1	-152.8
NC(=O)c1cccnc1Nc1cccc([N+](=O)[O-])c1	-109.2
CC(C)c1ccc(OCc2ccc(C(=O)N(C)C)o2)cc1	-171.2
CCOC(=O)c1ccc(NC(=O)C(=O)NCc2ccco2)cc1	-82
COc1cc(-c2ccccc2)nc(N)n1	-117.0
Cc1ccc(N(O)C(=O)NCCCCNC(=O)N(O)c2ccc(C)cc2)cc1	-97
CCCCCCCCCCOC(=O)Cn1c(COc2ccc(Cl)cc2)[n+](C)c2ccccc21	i
CC(C)(C)C(=O)[C@H]1[C@H](c2ccccc2)[C@@]2(N=C(c3ccccc3)OC2=O)C2c3ccccc3C=NN21 (stereo partly drawn)	-83.2
N#Cc1cccc(NC(=O)CSc2nnc(-c3n[nH]c4ccccc34)o2)c1	-277
Oc1ccc(N=Nc2n[nH]c(-c3ccccc3)n2)cc1	-85
Cc1ccc(NC(=O)c2ccc3c(c2)NC(=O)CS3)nc1	-93
CSc1nsc(SCC(=O)Nc2ccc(F)cc2F)n1	-101
COc1ccccc1/C=C\C=N\NC(=O)c1ccco1	-97.9
CCOc1cc(C)c(S(=O)(=O)Nc2ccc3cn[nH]c3c2)cc1C	-73.7
Cc1ccc(NC(=S)Nc2nc(CC(=O)Nc3ccccc3)cs2)cc1	-118.8
O=C(Nc1cccc(-c2nnc(-c3ccccc3)o2)c1)C1CC1	-88.7
SMILES	aSyn UTR act
Cc1cc(C(=O)NCCc2ccccc2)ccc1[N+](=O)[O-]	-115.8
Cn1nccc1C(=O)OCC(=O)Nc1nc(-c2ccccc2)cs1	-126
CCN(CC)c1ccc(/C=N/NC(=O)Nc2ccccc2)cc1	-150
c1ccc(OCc2nc3ccccc3[nH]2)cc1	-152.6
CC1CCC(NC(=O)c2ccc3snnc3c2)CC1 (stereo not drawn)	-86
c1ccc(COc2ccc3nocc3c2)cc1	-104.3
COc1ccc(C(=O)/C=C/Nc2ccc([N+](=O)[O-])cc2)cc1	-106
C=CCn1c(SCC(=O)c2[nH]c(C)c(C(=O)OC)c2C)nc2scc(-c3ccc(OC)c(OC)c3)c2c1=O	i
Cc1c(C)c(C)c2[nH]c(-c3ccc4c(c3)OCO4)nc2c1C	-76
Cc1ccc(C(=O)Nc2ncccc2O)o1	-84
CN(C)c1ccc(/C=N/NC(=O)c2ccccc2Cl)cc1	-124.9
Cc1nn(-c2ccccc2)c(Cl)c1/C=C/C(=O)c1ccccc1	-107
O=C(CCSc1ccc(Cl)cc1)N1CCCCCC1	-133
O=C(Nc1nc2ccc(F)cc2s1)c1ccc(N2CCCC2=O)cc1	-155
CC(Cc1ccccc1)NC(=O)c1ccc([N+](=O)[O-])cc1 (stereo not drawn)	-90
O=C(NCCc1ccc(F)cc1)NC12CC3CC(CC(C3)C1)C2	-117
CCN(CC)c1ccc(C2=NNC(=O)CC2C)cc1[N+](=O)[O-] (stereo not drawn)	i
Cc1cc(C)c2c(CN3CCC(C)CC3)cc(=O)oc2c1	-157

Screens deposited in PubChem BioAssay by Broad Institute.
